From paper PMC5540273 (PLoS ONE, 2017)

Legend:
Conditions in all cases: concentration: 1 μM,replicates: in singlicate; n = 1
CDC2L2 = tested on: CDC2L2
CDC2L5 = tested on: T1, CDC2L5
T1 construct: gene CDK13

CDK11 = tested on: T2, CDK11
T2 construct: gene CDK19

CDK2 = tested on: CDK2
CDK3 = tested on: CDK3
CDK4-cyclinD1 = tested on: CDK4-cyclinD1
CDK4-cyclinD3 = tested on: CDK4-cyclinD3
CDK4 = tested on: CDK4
CDK5 = tested on: CDK5
CDK7 = tested on: CDK7
CDK8 = tested on: CDK8
CDK9 = tested on: CDK9
CDKL1 = tested on: CDKL1
CDKL2 = tested on: CDKL2
CDKL3 = tested on: CDKL3
CDKL5 = tested on: CDKL5
CHEK1 = tested on: CHEK1
CHEK2 = tested on: CHEK2
CIT = tested on: CIT
CLK1 = tested on: CLK1
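Note: KINOMEscan kinase panel screen.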

Row | SMILES | %Inh (CDC2L2) | %Inh (CDC2L5) | %Inh (CDK11) | %Inh (CDK2) | %Inh (CDK3) | %Inh (CDK4-cyclinD1) | %Inh (CDK4-cyclinD3) | %Inh (CDK4) | %Inh (CDK5) | %Inh (CDK7) | %Inh (CDK8) | %Inh (CDK9) | %Inh (CDKL1) | %Inh (CDKL2) | %Inh (CDKL3) | %Inh (CDKL5) | %Inh (CHEK1) | %Inh (CHEK2) | %Inh (CIT) | %Inh (CLK1)
1 | COc1cc2nccc(Nc3ccc(Oc4ccccc4)cc3)c2cc1OC.Cl [GI261656] | 28% | 0% | 0% | 0% | 0% | 0% | 0% | 44% | 0% | 0% | 38% | 0% | 0% | 10% | 0% | 0% | 0% | 67% | 0% | 19%
2 | COc1ccc(Nc2nccc(N3CCC(NC(=O)c4cccc(C#N)c4)C3)n2)cc1 (centres unmarked) [GSK1379730] | 0% | 0% | 4% | 0% | 26% | 34% | 0% | 36% | 7% | 0% | 17% | 0% | 24% | 0% | 0% | 0% | 0% | 0% | 0% | 11%
3 | CN(c1cccc(CNc2nc(Nc3ccc4c(c3)CC(=O)N4)ncc2C(F)(F)F)c1)S(C)(=O)=O | 7% | 0% | 0% | 6% | 22% | 22% | 0% | 0% | 31% | 53% | 0% | 6% | 44% | 55% | 7% | 0% | 0% | 0% | 30% | 63%
4 | COc1cc2c(Nc3ccc(NC(=O)c4ccccc4)cc3)ncnc2cc1OCCCN1CCOCC1 [GSK301329] | 7% | 0% | 0% | 0% | 2% | 0% | 0% | 7% | 0% | 24% | 0% | 0% | 23% | 30% | 0% | 0% | 0% | 58% | 9% | 10%
5 | CNC(=O)c1ccccc1Nc1nc(Nc2cccc(CS(C)(=O)=O)c2)ncc1C.O=CO [GSK1520489] | 0% | 0% | 0% | 16% | 36% | 0% | 19% | 30% | 0% | 89% | 4% | 0% | 28% | 52% | 0% | 0% | 16% | 86% | 45% | 99.3%
6 | c1ccc(Oc2ccc(Nc3ccnc4ccc(-c5ccccn5)cc34)cc2)cc1 [GW407034] | 0% | 0% | 12% | 0% | 15% | 0% | 12% | 0% | 93.1% | 0% | 0% | 0% | 9% | 16% | 0% | 14% | 26% | 0% | 4% | 14%
7 | Cl.c1ccc(Oc2ccc(Nc3ccnc4cc(-c5ccc(CN6CCNCC6)o5)ccc34)cc2)nc1 [GW567142] | 16% | 0% | 10% | 0% | 0% | 0% | 0% | 14% | 0% | 52% | 0% | 0% | 0% | 0% | 0% | 0% | 5% | 82% | 9% | 25%
8 | COC(=O)c1cccc(NC(=O)NC2CCN(c3ccnc(NCc4ccc(F)cc4)n3)CC2)c1 [GSK1379860] | 0% | 0% | 12% | 0% | 9% | 0% | 0% | 0% | 2% | 0% | 23% | 0% | 0% | 11% | 0% | 4% | 18% | 0% | 33% | 28%
9 | CN1CCN(CCNc2nc3cc(Oc4ccc(NC(=O)Nc5cc(C(F)(F)F)ccc5F)cc4)ccc3[nH]2)CC1.Cl.Cl [GW768504] | 7% | 0% | 47% | 0% | 6% | 0% | 0% | 2% | 0% | 96.6% | 55% | 0% | 3% | 56% | 43% | 0% | 0% | 3% | 67% | 2%
10 | C[C@@H](Oc1cc(-n2cnc3cc(-c4cnn(C)c4)ccc32)sc1C(N)=O)c1ccccc1Cl [GSK580432] | 0% | 0% | 28% | 26% | 20% | 0% | 3% | 18% | 0% | 0% | 17% | 5% | 20% | 22% | 0% | 0% | 32% | 0% | 32% | 59%
